Assay results: PubChem BioAssay (NCATS)
Results filed as inconclusive are left out. Calls of active or inactive are those of the source. Calls follow the shape of the dose curve; as a rule, active = well fitted curve in the direction sought with a large enough effect; inconclusive = small, poorly fitted or top-dose-only effect, or another doubt; inactive = no such curve, though single readings can be large; an effect the other way counts as inactive or inconclusive.

Experiments:
[1] = molecular target: Cellular tumor antigen p53 (Homo sapiens) (UniProt P04637); test: Primary qHTS for small molecule compounds that upregulate eGFP-tagged delta133p53alpha (in N-terminal) cells. (AID 2060322); conditions: NCI-H358 eGFP-delta133p53alpha fluorescence, 24 h; activation: stronger effect = higher value;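 also: 0% = DMSO vehicle and 100% = reference activator; nearly all actives have a fitted effect of over 75% in size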
In short: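 NCI-H358 cells pre-induced 24 h with 10 ng/ml doxycycline to express N-terminal eGFP-delta133p53alpha, then dosed 24 h at 37C without doxycycline; fixed, Hoechst-stained, GFP intensity by laser scanning cytometry, normalized to DMSO (0%) and 57.5 uM 5-azacytidine (100%).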

[2] = molecular target: Aldehyde dehydrogenase, mitochondrial (Homo sapiens) (UniProt P05091); test: qHTS for Inhibitors of the Aldehyde Dehydrogenase Family (ALDH2) Primary screen (AID 2061308); conditions: ALDH2 enzyme inhibition qHTS, 1536-well; series mostly up to 56 µM;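 also: plate controls were vehicle for no effect and reference inhibitor for full effect; nearly all actives have a fitted effect of over 55% in size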
[3] = molecular target: Retinaldehyde dehydrogenase 3 (Homo sapiens) (UniProt P47895); test: qHTS for Inhibitors of the Aldehyde Dehydrogenase Family (ALDH1A3) Primary screen (AID 2061315); conditions: ALDH inhibition qHTS; series mostly up to 56 µM;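 also: plate controls were DMSO vehicle for no effect and reference inhibitor for full effect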

Chain of Cellular tumor antigen p53 (Homo sapiens) (P04637 whole entry, looked up): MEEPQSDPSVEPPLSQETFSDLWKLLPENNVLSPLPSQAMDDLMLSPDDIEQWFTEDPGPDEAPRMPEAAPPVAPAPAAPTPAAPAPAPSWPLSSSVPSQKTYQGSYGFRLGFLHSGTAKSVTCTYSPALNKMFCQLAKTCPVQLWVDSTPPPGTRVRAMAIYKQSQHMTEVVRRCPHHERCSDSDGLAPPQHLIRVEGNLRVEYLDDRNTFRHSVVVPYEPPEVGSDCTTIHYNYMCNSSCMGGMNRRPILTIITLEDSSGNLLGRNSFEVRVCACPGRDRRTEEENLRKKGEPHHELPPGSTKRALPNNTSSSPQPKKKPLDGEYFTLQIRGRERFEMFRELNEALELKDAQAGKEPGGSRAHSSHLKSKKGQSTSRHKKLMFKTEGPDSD

O=C1NC(Cc2c[nH]c3ccccc23)C(=O)NC1Cc1c[nH]c2ccccc12 (configuration not stated)
inactive: activation [1] 14.5% | Potency [2] | Potency [3]

C=C1C2(CCC(=O)OC2(C)C)CC(OC(=O)/C(C)=C/C)C2(C)C13OC14C(=O)OC(C)(C(=O)C12C(=O)OC4C)C3OC(C)=O (configuration not stated)
inactive: activation [1] -0.763% | Potency [2] | Potency [3]

CC(C)(O)C1CCC(C)(C2CCC3(C)C4CCC5C(C)(C(=O)OC6OC(CO)C(O)C(O)C6O)C(O)CC(O)C56CC46CCC23C)O1 (configuration not stated)
inactive: activation [1] -11.5% | Potency [2] | Potency [3]

CC1(C)CC[C@]2(C(=O)O)[C@H](O)C[C@]3(C)C(=CCC4[C@@]5(C)CC[C@H](O[C@@H]6OC[C@@H](O)[C@H](O)[C@H]6O)[C@@](C)(C(=O)O)C5CC[C@]43C)[C@@H]2C1 (some centres not stated)
inactive: activation [1] 6.11% | Potency [2] | Potency [3]
